The panel holds about 79,000 compounds, 15% with a hit somewhere; the sample as a whole holds those more often. Active and inactive are the calls of the source. No stated cut-off is given here; in the data, active means growth inhibition above about 70%; inactive means the rest.
Test: NCI Yeast Anticancer Drug Screen. Data for the rad50 strain (AID 155);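 further: 0% = growth of vehicle-only cultures of the same strain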
Conditions: S. cerevisiae rad50 strain growth inhibition; at 50.0 µM; stronger effect = higher value
In short: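 Compounds were tested on a yeast strain with an engineered DNA damage repair alteration; the reported value is growth inhibition normalised to vehicle treatment.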
In the case of `CC1=C(CCC(C)CO)OC2CC3C4CCC5CC(O)CCC5(C)C4CCC3(C)C12` (stereo not given), the growth inhibition is reported as -4.5% (inactive). For `COC(=O)c1nc(N)nc(C(=O)OC)c1C(=O)c1ccc(Cl)c(Cl)c1`, the growth inhibition was -7.6% (inactive). For `CNC(=O)OCc1c(COC(=O)NC)c(-c2ccccc2)n(-c2ccccc2)c1C`, the growth inhibition was 24.4% (inactive). With `C=C(C)COC(=O)COc1ccc(Cl)cc1` the growth inhibition was 1.05% (inactive). In the case of `CCCNC(=S)/N=C\c1c(O)c2ccccc2oc1=O`, the growth inhibition is reported as -38.8% (inactive). In the case of `CCOC(=O)/C(C)=C1\N=C(c2ccccc2)OC(=NC2CCCCC2)N1C1CCCCC1`, the growth inhibition is reported as 9.95% (inactive). In the case of `CCOC(=O)/C(C)=C(/C)Nc1ccccc1`, the growth inhibition is reported as 1.45% (inactive). For `O=C(CNC(=O)c1ccccc1)Nc1ccc([N+](=O)[O-])cc1`, the growth inhibition was 15.2% (inactive). In the case of `Nc1ccc(Nc2c3ccccc3nc3ccccc23)cc1`, the growth inhibition is reported as 96% (active). With `CC(C)(N=NC(C)(C)C(=O)NCCO)C(=O)NCCO` the growth inhibition was -6.15% (inactive). For `CC(=O)c1ccc2ccccc2c1`, the growth inhibition was 24.4% (inactive). For `Cc1ccc(CSCc2c(CSCc3ccc(C)cc3)c(CSCc3ccc(C)cc3)c(CSCc3ccc(C)cc3)c(CSCc3ccc(C)cc3)c2CSCc2ccc(C)cc2)cc1`, the growth inhibition was -6% (inactive). In the case of `O=C(NO)Oc1cccc2ccccc12`, the growth inhibition is reported as 9.7% (inactive). In the case of `O=C1/C(=C/c2ccccc2)N=C2Sc3c(nc[nH]c3=O)N12`, the growth inhibition is reported as 16.5% (inactive). With `O=c1c(O)c(-c2ccccc2)oc2c(CP(=O)(O)O)cccc12` the growth inhibition was 5.05% (inactive). In the case of `O=C(O)CCC(=O)Nc1ccccc1C(=O)O`, the growth inhibition is reported as -1.15% (inactive). For `CC(C)OP(=O)(OC(C)C)c1ccc2c(c1)OCCOCCOCCOCCO2`, the growth inhibition was -2.9% (inactive). In the case of `O=C(OCC1OC(n2nc(SCc3ccccc3)c(=S)[nH]c2=O)C(OC(=O)c2ccccc2)C1OC(=O)c1ccccc1)c1ccccc1` (stereo not given), the growth inhibition is reported as 1.05% (inactive). With `CCNC(=O)CCN(C(=O)O)S(=O)(=O)c1ccc(NC(=O)c2ccccc2)cc1` the growth inhibition was -23.2% (inactive). With `Cc1ccc(C(C)C)c(OCC2=NCCN2C)c1` the growth inhibition was -7.15% (inactive). In the case of `C=C(C(=O)O)C1CC[C@@]2(C)CC(O)CC(=C)C2C1` (stereo not given in full), the growth inhibition is reported as 16.4% (inactive). With `O=C1CCC2=NCc3c(ccc4ccccc34)N12` the growth inhibition was 4.7% (inactive). With `O=c1c(O)c(O)c1=O` the growth inhibition was 1.3% (inactive). For `Cc1cc(=O)c2cc(-c3ccccc3)ccc2[nH]1`, the growth inhibition was -1% (inactive). With `N#Cc1nc(COCc2ccccc2)oc1N` the growth inhibition was -19.9% (inactive). With `COC(=O)c1ccc(/C=C/c2cc(O)ccc2O)cc1` the growth inhibition was 16.5% (inactive). With `O=S(=O)(SSS(=O)(=O)c1ccc(Cl)c(Cl)c1)c1ccc(Cl)c(Cl)c1` the growth inhibition was 7.8% (inactive). With `CCCCOC(=O)CNC(=O)c1ccc(C)c(OCc2ccccc2)c1[N+](=O)[O-]` the growth inhibition was 0.5% (inactive). With `COC1C2CC3C4(CCC5C6(C)CCCC53C(C14)N(C)C6)CC21CCC23C4C=C5C6=C(CCC5(CC42)C3O1)C1(C)CC(C6)CN(C)C1` (stereo not given) the growth inhibition was 33.6% (inactive). For `O=c1cc(C=Nc2ccc(-c3csc(-c4ccccc4)n3)cc2)[nH]c(=S)[nH]1`, the growth inhibition was 97.2% (active). In the case of `C1OC2OC3OCOC3C2O1` (stereo not given), the growth inhibition is reported as 16.4% (inactive). For `O=C1CCNC(=O)N1`, the growth inhibition was 33.7% (inactive). For `CC1(C)NC(=O)N(CCCCCCN2C(=O)NC(C)(C)C2=O)C1=O`, the growth inhibition was 5.1% (inactive). In the case of `CC(Br)C(=O)n1c2ccccc2c2ccccc21` (stereo not given), the growth inhibition is reported as 21.6% (inactive). With `COC(=O)c1ccc(SCCC(=O)CO)cc1` the growth inhibition was 19.4% (inactive). For `S=C(Nc1ccccc1)Nc1ccc(NC(=S)Nc2ccccc2)cc1`, the growth inhibition was 8.25% (inactive). In the case of `NCCCOC12CC3CC(CC(C3)C1)C2`, the growth inhibition is reported as 6.1% (inactive). In the case of `O=C(CC(=O)Nc1ccccc1)N/N=C/c1cc(N=Nc2ccc(Br)cc2)ccc1O`, the growth inhibition is reported as 16.4% (inactive). With `CCOC(=O)c1nc(C)oc1C(=O)OCC` the growth inhibition was 0.85% (inactive). With `O=c1oc2c(Cl)cc(Cl)cc2cc1-c1nc2ccccc2[nH]1` the growth inhibition was 29.1% (inactive).

Test: NCI Yeast Anticancer Drug Screen. Data for the mec2-1 strain (AID 157)
Conditions: S. cerevisiae mec2-1 strain, at 50.0 µM, stronger effect = higher value
In short: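 Growth inhibition is read against vehicle-treated controls after compound exposure of the mec2-1 yeast strain, which is defective in DNA damage repair or cell cycle control.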
With `CC1=C(CCC(C)CO)OC2CC3C4CCC5CC(O)CCC5(C)C4CCC3(C)C12` (stereo not given) the growth inhibition was -22.6% (inactive). With `COC(=O)c1nc(N)nc(C(=O)OC)c1C(=O)c1ccc(Cl)c(Cl)c1` the growth inhibition was 7.15% (inactive). For `CNC(=O)OCc1c(COC(=O)NC)c(-c2ccccc2)n(-c2ccccc2)c1C`, the growth inhibition was 27.8% (inactive). For `C=C(C)COC(=O)COc1ccc(Cl)cc1`, the growth inhibition was -32.7% (inactive). With `CCCNC(=S)/N=C\c1c(O)c2ccccc2oc1=O` the growth inhibition was -56.8% (inactive). For `CCOC(=O)/C(C)=C1\N=C(c2ccccc2)OC(=NC2CCCCC2)N1C1CCCCC1`, the growth inhibition was -4.8% (inactive). In the case of `CCOC(=O)/C(C)=C(/C)Nc1ccccc1`, the growth inhibition is reported as 3.8% (inactive). For `O=C(CNC(=O)c1ccccc1)Nc1ccc([N+](=O)[O-])cc1`, the growth inhibition was -0.65% (inactive). For `Nc1ccc(Nc2c3ccccc3nc3ccccc23)cc1`, the growth inhibition was 33% (inactive). With `CC(C)(N=NC(C)(C)C(=O)NCCO)C(=O)NCCO` the growth inhibition was -6.65% (inactive). For `CC(=O)c1ccc2ccccc2c1`, the growth inhibition was 7.8% (inactive). In the case of `Cc1ccc(CSCc2c(CSCc3ccc(C)cc3)c(CSCc3ccc(C)cc3)c(CSCc3ccc(C)cc3)c(CSCc3ccc(C)cc3)c2CSCc2ccc(C)cc2)cc1`, the growth inhibition is reported as 0.9% (inactive). With `O=C(NO)Oc1cccc2ccccc12` the growth inhibition was 0.55% (inactive). With `O=C1/C(=C/c2ccccc2)N=C2Sc3c(nc[nH]c3=O)N12` the growth inhibition was -23.8% (inactive). With `O=c1c(O)c(-c2ccccc2)oc2c(CP(=O)(O)O)cccc12` the growth inhibition was -19.1% (inactive). With `O=C(O)CCC(=O)Nc1ccccc1C(=O)O` the growth inhibition was 11.8% (inactive). In the case of `CC(C)OP(=O)(OC(C)C)c1ccc2c(c1)OCCOCCOCCOCCO2`, the growth inhibition is reported as -11.3% (inactive). In the case of `O=C(OCC1OC(n2nc(SCc3ccccc3)c(=S)[nH]c2=O)C(OC(=O)c2ccccc2)C1OC(=O)c1ccccc1)c1ccccc1` (stereo not given), the growth inhibition is reported as 0.35% (inactive). In the case of `CCNC(=O)CCN(C(=O)O)S(=O)(=O)c1ccc(NC(=O)c2ccccc2)cc1`, the growth inhibition is reported as -14.8% (inactive). For `Cc1ccc(C(C)C)c(OCC2=NCCN2C)c1`, the growth inhibition was -3.15% (inactive). With `C=C(C(=O)O)C1CC[C@@]2(C)CC(O)CC(=C)C2C1` (stereo not given in full) the growth inhibition was -0.95% (inactive). With `O=C1CCC2=NCc3c(ccc4ccccc34)N12` the growth inhibition was -0.85% (inactive). With `O=c1c(O)c(O)c1=O` the growth inhibition was -7% (inactive). With `Cc1cc(=O)c2cc(-c3ccccc3)ccc2[nH]1` the growth inhibition was 4.4% (inactive). In the case of `N#Cc1nc(COCc2ccccc2)oc1N`, the growth inhibition is reported as -12.5% (inactive). In the case of `COC(=O)c1ccc(/C=C/c2cc(O)ccc2O)cc1`, the growth inhibition is reported as 25.8% (inactive). With `O=S(=O)(SSS(=O)(=O)c1ccc(Cl)c(Cl)c1)c1ccc(Cl)c(Cl)c1` the growth inhibition was 4.05% (inactive). In the case of `CCCCOC(=O)CNC(=O)c1ccc(C)c(OCc2ccccc2)c1[N+](=O)[O-]`, the growth inhibition is reported as -6.1% (inactive). For `COC1C2CC3C4(CCC5C6(C)CCCC53C(C14)N(C)C6)CC21CCC23C4C=C5C6=C(CCC5(CC42)C3O1)C1(C)CC(C6)CN(C)C1` (stereo not given), the growth inhibition was 9.35% (inactive). For `O=c1cc(C=Nc2ccc(-c3csc(-c4ccccc4)n3)cc2)[nH]c(=S)[nH]1`, the growth inhibition was 91.2% (active). With `C1OC2OC3OCOC3C2O1` (stereo not given) the growth inhibition was 2.85% (inactive). With `O=C1CCNC(=O)N1` the growth inhibition was -7.35% (inactive). With `CC1(C)NC(=O)N(CCCCCCN2C(=O)NC(C)(C)C2=O)C1=O` the growth inhibition was -9.45% (inactive). In the case of `CC(Br)C(=O)n1c2ccccc2c2ccccc21` (stereo not given), the growth inhibition is reported as 9.8% (inactive). With `COC(=O)c1ccc(SCCC(=O)CO)cc1` the growth inhibition was 15.9% (inactive). In the case of `S=C(Nc1ccccc1)Nc1ccc(NC(=S)Nc2ccccc2)cc1`, the growth inhibition is reported as -0.25% (inactive). In the case of `NCCCOC12CC3CC(CC(C3)C1)C2`, the growth inhibition is reported as -4.05% (inactive). In the case of `O=C(CC(=O)Nc1ccccc1)N/N=C/c1cc(N=Nc2ccc(Br)cc2)ccc1O`, the growth inhibition is reported as 24.9% (inactive). In the case of `CCOC(=O)c1nc(C)oc1C(=O)OCC`, the growth inhibition is reported as -12.9% (inactive). With `O=c1oc2c(Cl)cc(Cl)cc2cc1-c1nc2ccccc2[nH]1` the growth inhibition was 38.2% (inactive).

From PubChem BioAssay (NCI)
